From PubChem BioAssay (EPA / NIEHS)
Where a structure was tested more than once in an assay, its records may differ in their call. Active and inactive are the calls of the source. The calls were made as follows: active = hit-call score of the fitted dose curve at least 0.9, where 1 is the maximum; inactive = score below 0.9.

assay: ATG_M_32_CIS: Attagene CIS-FACTORIAL HepG2 Assay for M32 Transcription Factor (Internal Marker) (AID 2282949); details: HepG2 Attagene cis-factorial M32 reporter, mRNA; actives raise or lower the signal;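 also: background control marker of the multiplexed CIS panel rather than a real target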
Method: ATG_CIS is a cell-based, multiplexed-readout assay that uses HepG2, a human liver cell line, with measurements taken at 24 hours after chemical dosing in a 24-well plate.ATG_M_32_CIS is one of 52 assay component(s) measured or calculated from the ATG_CIS assay. It is designed to make measurements of mRNA induction, a form of inducible reporter, as detected with fluorescence intensity signals by Reverse transcription polymerase chain reaction (RT-PCR) and Capillary electrophoresis technology.Data from the assay component ATG_M_32_CIS was analyzed into 1 assay endpoint. This assay endpoint, ATG_M_32_CIS, was analyzed with bidirectional fitting relative to DMSO as the negative control and baseline of activity. Using a type of inducible reporter, measures of mRNA for gain or loss-of-signal activity can be used to understand the background control at the transcription factor-level as they relate to the gene . Furthermore, this assay endpoint can be referred to as a secondary readout, because this assay has produced multiple assay endpoints where this one serves a background control function. To generalize the intended target to other relatable targets, this assay endpoint is annotated to the background measurement intended target family, where the subfamily is internal marker.
Human liver HepG2 cells are transiently transfected with multiple reporter transcription units (MRTUs) in 6-well plates using FuGene 6 reagent (Roche; 3 ml FuGene/1 mg DNA). The MRTU constructs are regulated by a cis-regulating element (promoter). […] A major difference between the CIS and TRANS system is that in CIS activities of endogenous TFs are measured, whereas the TRANS assay evaluates changes in activities of exogenous, chimeric NR-Gal4 proteins. […] At the end of 24 hour incubation, total RNA was isolated using TriZol reagent (Invitrogen). The isolated RNA is then reverse-transcribed using oligo(dT) primer and Mo-MLV reverse transcriptase (Invitrogen) with DNAse I (Ambion) treatment for 30 min. The one-tenth of the produced cDNA was amplified by PCR using Taq DNA polymerase (Invitrogen) and two reporter sequence-specific primers. The PCR products were fluorescently labeled by primer extension with 6-arboxyfluorescein (6-FAM) 5'-labeled reporter sequence-specific primer (2 min at 95 C, 20 s at 68 C and 10 min at 72 C) and these products were digested with 5U of HpaI (New England Biolabs) for 2h at 37 C. The fragments were purified using Qiaquick PCR columns (Qiagen), analyzed on an ABI 3130xL genetic analyzer (Applied Biosystems) with peak positions identified by using a set of X-rhodamine (ROX)-labeled MapMarker1000 molecular weight standards (BioVentures). The raw capillary electrophoresis data was processed using Attagraph software (Attagene).

Row | Compound | outcome | AC50
1 | O=C(Cl)c1ccc(Cl)cc1 | inactive | 
2 | CCCCCCCCSC(=O)Oc1cc(Cl)nnc1-c1ccccc1 | inactive | 
3 | CC(C)(C)c1cc(O)ccc1O | inactive | 
4 | CCOP(OCC)OCC | inactive | 
5 | ClC(Cl)=C(Cl)C(Cl)=C(Cl)Cl | inactive | 
6 | N#CN=C(N)N | inactive | 
7 | O=[N+]([O-])c1c(Cl)c(Cl)cc(Cl)c1Cl |  | 0.0842 µM (active)
8 | O=C1CCCN1 | inactive | 
9 | CC1CN1P(=O)(N1CC1C)N1CC1C (stereo not given) | inactive | 
10 | C=CC#N | inactive | 
11 | CCNc1nc(NC(C)(C)C)nc(SC)n1 | inactive | 
12 | CCOP(=S)(OCC)SCSP(=S)(OCC)OCC | inactive | 
13 | C=CCc1ccc(OC)cc1 | inactive | 
14 | CCC[CH2][Sn]([Cl])([Cl])[Cl] | inactive | 
15 | C[C@H]1O[C@@H](O[C@H]2[C@@H](O)C[C@H](O[C@H]3[C@@H](O)C[C@H](O[C@H]4CC[C@@]5(C)[C@H](CC[C@@H]6[C@@H]5CC[C@]5(C)[C@@H](C7=CC(=O)OC7)CC[C@]65O)C4)O[C@@H]3C)O[C@@H]2C)C[C@H](O)[C@@H]1O | inactive | 
16 | COc1cccc(C=O)c1 | inactive | 
17 | ClCCBr | inactive | 
18 | O=C1C(Cl)=C(Cl)C(=O)c2ccccc21 | inactive | 
19 | O=P(O)(O)CN(CP(=O)(O)O)CP(=O)(O)O | inactive | 
20 | O=C(O)C(F)(F)C(F)(F)C(F)(F)C(F)(F)C(F)(F)C(F)(F)C(F)(F)C(F)(F)C(F)(F)C(F)(F)F | inactive | 160 µM (active)

Row | Compound | outcome | AC50
21 | CC(=O)[O][Hg][c]1ccccc1 | inactive | 
22 | CCOP(=S)(OCC)SCCS(=O)(=O)CC | inactive | 
23 | O=C1C2(Cl)C3(Cl)C4(Cl)C(Cl)(Cl)C5(Cl)C3(Cl)C1(Cl)C5(Cl)C24Cl (stereo not given) | inactive | 
24 | COc1cc2c(cc1OC)[C@@]13CCN4CC5=CCO[C@H]6CC(=O)N2[C@H]1[C@H]6[C@H]5C[C@H]43 | inactive | 
25 | COP(=S)(OC)Oc1c(Cl)cc(C)cc1Cl | inactive | 
26 | CC(C)(c1ccccc1)c1ccc(O)c(C(C)(C)c2ccccc2)c1 | inactive | 
27 | CCOC(=O)/C=C(C)/C=C/C[C@@H](C)CCCC(C)C |  | 157 µM (active)
28 | CC(Br)C(=O)O (stereo not given) | inactive | 
29 | O=C(CCl)CCl |  | 54.6 µM (active)
30 | Clc1ccc(C2(Cn3cncn3)CC(Br)CO2)c(Cl)c1 (stereo not given) | inactive | 
31 | CCCCP(CCCC)CCCC | inactive | 
32 | CC(C)CCCCCCOC(=O)c1ccccc1C(=O)OCCCCCCC(C)C | inactive | 
33 | COc1ccccc1OC | inactive | 
34 | Nc1ncc([N+](=O)[O-])s1 | inactive | 
35 | CCSC(C)CC1CC(=O)C(C(CC)=NOC/C=C/Cl)=C(O)C1 (stereo not given) | inactive | 
36 | CNC(=O)O/N=C/C(C)(C)S(C)=O (stereo not given) | inactive | 
37 | O=C(OC1CCCCC1)c1ccccc1C(=O)OC1CCCCC1 | inactive | 
38 | CC(=O)c1cc(C(C)(C)C)cc2c1CCC2(C)C | inactive | 
39 | CC(=O)C(Cl)C(=O)N(C)C (stereo not given) | inactive | 
